Among the data in PubChem BioAssay are inhibition values, retold here.

Each structure is given as a SMILES string.

Usually inhibition stands for the change of the read-out against control, counted positive when it falls.

Assay [1] can be described thus: inhibitors of PAF-induced NFkB signaling in CF airway cells, dose response, cell-based, uHTS hits, panel, cytotoxicity readout (AID 624344). The conditions noted are these: CF bronchial epithelial cells, PAF-induced NFkB reporter inhibition, with PAF, run 1; at 79 µM (top of the series) unless noted.
Assay in assay [2]: as above
As to conditions: CF bronchial epithelial cells, PAF-induced NFkB reporter inhibition, with PAF, run 2; at 79 µM (top of the series) unless noted.

As for `O=C1N(c2ccccc2C(F)(F)F)O[C@]1(c1ccccc1)C1CCCCC1`, the inhibition in assay [1] was 90.7%; in assay [2] it was 98.7%.

As for `C=CCN1c2ccccc2[C@]23C[C@@H](C(=O)OC)N(C(=O)c4ccc(Br)cc4)C2=NC(C(=O)OC)=C(C(=O)OC)[C@H]13`, the inhibition in assay [1] was 115%; in assay [2] it was 101%.

Take `COc1cc(C(=O)Nc2nnc(-c3sccc3C)s2)cc(OC)c1OC`: the values for the inhibition in assay [1] and in assay [2] were 47.9% and 89.3%, respectively.

Regarding `C[C@H]1Cn2cnc(C(=O)Nc3cccc(Cl)c3)c2C(=O)N1`, the results for the inhibition in assay [1] and in assay [2] were 105% and 104%, respectively.

Turning to `Cc1ccc(NC(=O)c2ccccc2NS(=O)(=O)c2ccc(Cl)s2)cc1S(=O)(=O)N1CCOCC1`, the figures for the inhibition in assay [1] and in assay [2] were 111% and 95.3%, respectively.

For the compound `COC(=O)c1ccc2c(c1)C(C)(C)C(/C=C/c1ccccc1O)=[N+]2C`, the values for the inhibition in assay [1] and in assay [2] were 81.4% and 80.5%, respectively.

As for `O=c1c(O)c(-c2ccccc2)oc2cc(O)cc(O)c12`, the inhibition in assay [1] was 103%; in assay [2], 106%.

Regarding `CC(=O)N1CC(=O)N=C1SCC(=O)Nc1nc(C)c(-c2ccccc2)s1`, the inhibition in assay [1] is 62.6%; in assay [2] it was 73.4%.

`CCOC(=O)c1[nH]c2c(c1C)C(=O)CC(c1ccco1)C2` (stereo not drawn): the inhibition in assay [1] was 40.8%; in assay [2], 98.7%.

For the compound `CN(C)c1ccc(C(C(=O)NC2CCCCC2)N(Cc2ccco2)C(=O)c2snc(C(N)=O)c2N)cc1` (stereo not drawn), the results for the inhibition in assay [1] and in assay [2] were 105% and 102%, respectively.

For the compound `N=C1N(c2ccccc2)C(=S)C(=Nc2ccccc2)N1c1ccccc1`, the inhibition in assay [1] worked out at 114%; in assay [2], 103%.

Turning to `O=C(Nc1ccccc1N1CCOCC1)c1cc(-c2ccco2)nc2ccccc12`, the values for the inhibition in assay [1] and in assay [2] were 102% and 95.6%, respectively.

As for `Cc1ccccc1C(=O)N1CCN(c2ccc(NC(=O)CSc3ccc(Cl)cc3)cc2)CC1`, the figures for the inhibition in assay [1] and in assay [2] were 77.6% and 71.9%, respectively.

Turning to `CC1Cc2ccccc2N1c1ncnc2nc[nH]c12` (stereo not drawn), the inhibition in assay [1] came to 114%; in assay [2], 106%.
